Inhibition data for 56 compounds are collected here from PubChem BioAssay AID2071 (Sanford-Burnham Center for Chemical Genomics, 2009).

A short description of this experiment: NALP1 inflammasome inhibitors in reconstituted yeast, colorimetric, S. cerevisiae, triplicate retest (AID 2071). The settings on record: S. cerevisiae NALP1/ASC/caspase-1 growth, X-gal OD620, 72 h, stronger effect = higher value.

SMILES strings stand for the structures. The whole screen tested about 280,000 compounds, of which about 1,700 (0.61%) were called active. Cut-off read from the data, not from the text of the source: active = inhibition mostly above about 24% (no sharp cut-off); inactive = mostly below about 32%. The list comes from a sample in which actives are over-represented; it also holds similar structures and randomly drawn compounds.

Consider `COc1ccc(C(=O)C2CCCN(C(=O)c3ccc(OC)o3)C2)c(C)c1` (centres undefined), for which the inhibition (at 10 µM unless noted) was 14.5% (inactive).
Same read-out and setting: as for `CC(Sc1nncn1C)C(=O)Nc1cc(C(F)(F)F)ccc1N1CCOCC1` (centres undefined), the figure is 6.8% (inactive).
Same read-out and setting: the figure for `CC(C)CC(=O)Nc1cc(C(F)(F)F)ccc1N1CCOCC1` is 39.4% (active); for `CCC(=O)Nc1cc(C(F)(F)F)ccc1N1CCCC1` it is 9% (inactive).
The same measure, in the same setting: the figure for `CC(=O)c1ccc(NC(=O)c2cc(-c3cccs3)on2)cc1` is 27.2% (inactive); for `CN(C)CCCN(C(=O)c1ccc(S(=O)(=O)N2CCCCCC2)cc1)c1nc2ccc(Br)cc2s1` it is 40.2% (active).
Take `CN(C)CCCN(C(=O)c1ccc(S(=O)(=O)N2CCCc3ccccc32)cc1)c1nc2ccc(F)cc2s1`: for the setting “at 10 µM unless noted”, the inhibition was 33.1% (inactive).
With `CCN(CC)CCN(C(=O)c1ccc(S(=O)(=O)N2CCOCC2)cc1)c1nc2cc3c(cc2s1)OCCO3`, the inhibition (at 10 µM unless noted) was 6.8% (inactive).
Consider `O=C(N/N=C/c1ccccc1O)C1CCCC1`, for which the inhibition (at 10 µM unless noted) is -5.6% (inactive).
Still for that read-out and setting: the figure for `COc1ccc(N(C)S(=O)(=O)c2ccc3c(c2)CC(C)N3C(=O)C2CC2)c(OC)c1` (centres undefined) is 10.4% (inactive); for `O=C(Nc1ccc(NC(=O)c2cccs2)cn1)c1ccco1` it is -12.5% (inactive); for `O=C(Nc1ccccc1)c1ccc(NC(=O)c2cccs2)cc1` it is 1.7% (inactive).
For `O=C(Nc1ccnc(-c2ccncc2)n1)c1cccs1`, the inhibition (at 10 µM unless noted) was 37.8% (active).
Consider `COCC(=O)Nc1ccc(Br)cc1`, for which, under “at 10 µM unless noted”, the inhibition was -1.1% (inactive).
Regarding `CN1CCN(NC(=O)Nc2ccc(Br)cc2)CC1`, where the note is “at 10 µM unless noted”, the inhibition was 9.6% (inactive).
The same measure, in the same setting: as for `CN1C(CC(=O)Nc2ccc(Br)cc2)c2ccccc2CC1(C)C` (centres undefined), the figure is 34.1% (active).
Still for that read-out and setting: as for `CC(C)Sc1ncnc2c1cnn2-c1ccccc1`, the figure is 13.3% (inactive); as for `Cc1nonc1NC(=O)c1oc2ccccc2c1C`, 15.3% (inactive).
Same read-out and setting: the figure for `Cc1cccc(N2C(=O)CC(SC(N)=Nc3ccccc3)C2=O)c1` (centres undefined) is 3% (inactive); for `COC(=O)c1cc(C(=O)OC)cc(N2C(=O)CC(N3CCN(c4ccccc4)CC3)C2=O)c1` (centres undefined) it is 9.3% (inactive).
In the case of `COC(=O)c1ccccc1SC1CC(=O)N(c2cccc(C)c2)C1=O` (centres undefined), the inhibition (at 10 µM) was 74.7% (active) and the inhibition (triplicate retest, at 20 µM) was 89.6%.
Consider `CC(=O)c1ccc(N2Cc3ccccc3C2)cc1`, for which the inhibition (at 10 µM unless noted) was 23% (inactive).
Turning to `COC(=O)c1ccc(NC(=O)CSc2nncn2-c2cccnc2)cc1`, the inhibition (at 10 µM unless noted) was 12.6% (inactive).
Same read-out and setting: the figure for `COc1ccc(/C=C2\SC(=S)N(CCCC(=O)NC3CCCC3)C2=O)cc1OC` is 12.9% (inactive).
Same read-out and setting: the figure for `Cc1nc(-c2ccccc2)sc1C(=O)/C=C/N(C)C` is 32.3% (active).
The same measure, in the same setting: as for `Cc1ccc(SCC(=O)c2sc(-c3ccccc3)nc2C)cc1`, the figure is 30.2% (inactive); as for `CN(C)/C=C/C(=O)c1ccccc1F`, 27.1% (inactive).
Take `CCCc1cc(=O)oc2c(C)c(OCC(=O)Nc3ccccn3)ccc12`: the inhibition (at 10 µM unless noted) was 16.1% (inactive).
On to `COc1cc(/C=C/C(=O)N2CCc3ccccc3C2)cc(OC)c1OC`, for which the inhibition (at 10 µM unless noted) is 10.3% (inactive).
Same read-out and setting: the figure for `COc1ccc(OC)c(C(=O)NC(CC(N)=O)c2ccc(N3CCC(N4CCCCC4)CC3)c([N+](=O)[O-])c2)c1` (centres undefined) is 11.6% (inactive).
For the compound `COc1ccc(S(=O)(=O)n2cnc3ccccc32)c(C)c1`, under “at 10 µM unless noted”, the inhibition is 2.2% (inactive).
In the case of `Cc1ccc(S(=O)(=O)n2cnc3ccccc32)c(C)c1`, where the note is “at 10 µM unless noted”, the inhibition is 40.9% (active).
As for `Cc1ccc(C)c(S(=O)(=O)n2cnc3ccccc32)c1`, the inhibition (at 10 µM unless noted) is 1.1% (inactive).
As to `CC1CN(C(=O)c2cc(COc3c(F)cccc3F)on2)CCN1C` (centres undefined), the inhibition (at 10 µM unless noted) is -3.5% (inactive).
The same measure, in the same setting: the figure for `Cc1ccc(CNC(=O)CCS(=O)(=O)c2ccc3c(c2)CC(C)N3C(=O)C2CC2)o1` (centres undefined) is 20.6% (inactive); for `O=C(NC(=O)c1ccccc1)NC(=O)c1ccccc1` it is -6% (inactive); for `O=C(NCC1CCCO1)/C(=C/c1ccc(Cl)cc1)NC(=O)c1ccccc1` (centres undefined) it is 22.3% (inactive).
The same measure, in the same setting: as for `N#C/C(=C/c1ccc(Cl)cc1)NC(=O)c1ccccc1`, the figure is 43.3% (active).
Consider `O=C(Nc1ccccc1Cl)NC1(C(=O)N2CCOCC2)CCCCC1`, for which, for the setting “at 10 µM unless noted”, the inhibition was 7.4% (inactive).
The same measure, in the same setting: the figure for `CC1CCC2(CC1)NC(=O)N(CC(=O)c1ccc3c(c1)OCO3)C2=O` (centres undefined) is 9% (inactive).
The same measure, in the same setting: the figure for `Cc1occc1C(=O)N/N=C/c1ccc(-c2cccc([N+](=O)[O-])c2)o1` is 11.5% (inactive); for `CC[C@H]1OC(=O)[C@H](C)[C@@H](O[C@H]2C[C@@](C)(OC)[C@@H](O)[C@H](C)O2)[C@H](C)[C@@H](O[C@@H]2O[C@H](C)C[C@H](N(C)C)[C@H]2O)[C@](C)(O)C[C@@H](C)[C@@H]2N[C@@H](COCCOC)O[C@H]([C@H]2C)[C@]1(C)O` it is 75.2% (active); for `CCn1c(SCc2cccc(C(=O)O)c2)nnc1-c1ccc(Cl)cc1` it is 7.1% (inactive).
As for `CCN1/C(=C/c2ccc3ccc(C)cc3[n+]2CC)Sc2ccccc21`, the inhibition by setting is: (at 10 µM) 87.1% (active); (triplicate retest, at 20 µM) 107%.
Regarding `CCN1CCN(CCNC(=O)c2ccc(/C=C3/Sc4ccccc4N(Cc4cccc(C)c4)C3=O)cc2)CC1`, the inhibition (at 10 µM unless noted) was 12.2% (inactive).
As to `CCN1/C(=C\c2ccc3ccccc3[n+]2CC)Sc2cc(C)ccc21`, the inhibition by setting is: (at 10 µM) 77.1% (active); (triplicate retest, at 20 µM) 81.9%.
For `CCN1/C(=C/C(=S)Nc2ccccc2)Sc2ccccc21`, for the setting “at 10 µM unless noted”, the inhibition is 27.1% (inactive).
In the case of `CCCN1CCn2c3c(c4cc(Br)ccc42)CCCC31` (centres undefined), the inhibition (at 10 µM unless noted) is 15.4% (inactive).
On to `CCN(C(=O)CN1C(=O)/C(=C/c2ccc(F)cc2)SC1=S)C1CCS(=O)(=O)C1` (centres undefined), for which the inhibition (at 10 µM unless noted) is 4.8% (inactive).
On to `COc1ccc(C(=O)N2CCCCC2C(=O)Nc2ccc(-n3nc(C)cc3C)cc2)o1` (centres undefined), for which the inhibition (at 10 µM unless noted) is 8.7% (inactive).
As for `Cc1snc(SCc2c(F)cccc2Cl)c1C#N`, the inhibition (at 10 µM unless noted) was 6.1% (inactive).
As to `CCC(=C/c1sc2ccc3ccccc3c2[n+]1C)/C=C1\Sc2ccc3ccccc3c2N1C`, the inhibition (at 10 µM unless noted) is 42.3% (active).
On the same count and under the same terms, as for `COc1ccc(/C=N/Nc2ccccc2C(=O)O)cc1`, the figure is 10.9% (inactive); as for `CCNC(=O)Nc1ccc(S(=O)(=O)Nc2cnc(C)nc2C)cc1`, 18.5% (inactive).
On to `CCOc1ccccc1/C=N/Nc1nc2ccccc2o1`, for which the inhibition (at 10 µM unless noted) is 14.3% (inactive).
Turning to `COc1ccccc1CCNC(=O)C1CCN(C(=O)/C=C/c2ccccc2)CC1`, for the setting “at 10 µM unless noted”, the inhibition was 16.7% (inactive).

Usually inhibition stands for the change of the read-out against control, counted positive when it falls.
